TIM10 inh: growth inhibitors of TIM10 yeast strain; S. cerevisiae TIM10 strain growth, BacTiter-Glo luminescence, 24 h; 330,000 tested, 1.4% active; inhibition, % at 10 µM;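 active = inhibition of 40% or more at the single tested concentration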;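 also: wild-type TIM10 isogenic control strain grown at permissive 25 °C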
PfHsp90 set2: growth inhibition of yeast expressing Plasmodium Hsp90. AID 504621. S. cerevisiae expressing PfHsp90, BacTiter-Glo ATP, 48 h; yeast lacking PDR1 and PDR3 efflux regulators. inhibition, % at 9.4 µM. 310,000 tested, 0.32% active;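 active = every replicate shows inhibition above about 80%, whatever the replicate mean, limit read from the data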;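 also: 0% = DMSO neutral controls and 100% = 20 µM radicicol positive controls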
tim23-1 inh: inhibits growth of tim23-1 mutant yeast | S. cerevisiae tim23-1 growth, BacTiter-Glo luminescence, 24 h | 330,000 tested, 1.3% active | inhibition, % at 20 µM;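 active = growth inhibition of the mutant yeast at or above 50%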;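 also: temperature-sensitive mutant grown at 25 °C; plate controls were DMSO-treated mutant yeast for no effect and medium wells lacking yeast for full effect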
tim10-1 inh: inhibits growth of tim10-1 mutant yeast. inhibition, % at 20 µM. 330,000 tested, 2.2% active. S. cerevisiae tim10-1 ts strain growth, BacTiter-Glo, 24 h;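 active = inhibition of at least 40%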;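 also: mutant grown at 25 °C; 0% = DMSO wells with yeast and 100% = wells holding no yeast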
V-ATPase pHluor: yeast V-ATPase proton transport regulation by pHLuorin; 350,000 tested, 0.37% active; response, % at 10 µM; S. cerevisiae, pHLuorin cytosolic pH fluorescence; in the data active = response mostly above about 7.3%, no sharp cut-off; inactive = mostly below about 5.4%; also: actives read high
VATPase regulator: modulates yeast V-ATPase proton transport; shares compounds with V-ATPase pHluor; S. cerevisiae pHLuorin cytosolic pH; response, % at 10 µM; 980 tested, 2% active; AID 602197; in the data active = response above about 24%;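 also: plate controls were vehicle wells for no effect and positive control wells for full effect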
* = called active by the depositor; / = no result given. The list is not random: actives were taken first. Their share in the collection is about 3.7%.

SMILES	TIM10 inh	PfHsp90 set2	tim23-1 inh	tim10-1 inh	V-ATPase pHluor	VATPase regulator
CCCc1nc2sc3c(c2c(=O)n1NC(=O)CCC(=O)O)CCCC3	-7	-9	24	0	8.6*	-4
CCOC(=O)c1[nH]c2ccccc2c1NC(=O)c1nonc1C	11	/	15	10	-3	-30
Cc1ccc(Cl)cc1N1CCN(C(=O)CNC(=O)c2ccc(Br)o2)CC1	-17	-14	46	-8	8.1*	6
O=C(/C=C/c1ccco1)N1CCN(c2ccccc2)CC1	9	9	-3	14	2	/
CN(C)C(=O)CCSc1nnc(-c2ccncc2)o1	-8	25	-4	-4	-1	/
COc1ccc(-c2nn(CCC#N)cc2C=C(C#N)C#N)cc1	30	1	28	17	-6	/
CC(C)(C)C(=O)NC1CC2CCCC(C1)N2C(=O)Nc1ccccc1 (stereo not given)	5	4	6	1	-2	/
COc1ccc(CCC(=O)NC(C)C2CCCO2)cc1 (stereo not given)	-2	6	4	-5	-1	/
CC(=O)c1ccc(NC(=O)CN2CCC(NC(=O)c3ccccc3C)CC2)cc1	/	/	/	/	8.2*	-1
O=C(O)C1CCC1C(=O)Nc1nc(-c2ccc(Cl)s2)cs1 (stereo not given)	10	-14	6	-6	12*	0
COc1ccc(-c2cc(C(=O)NCCCN3CCCC3=O)c3ccccc3n2)cc1	-20	/	-26	-12	12*	3
COc1ccc(CCNc2nc(-c3ccco3)cc(C(F)(F)F)n2)cc1OC	32	43	6	24	11*	2
CCN(C(=O)COC(=O)c1n[nH]c2ccccc12)c1ccccc1	7	9	26	31	0	/
COc1ccc(NC(=O)COC(=O)c2ccc(S(=O)(=O)N(C)c3ccccc3OC)cc2)cc1OC	21	6	22	26	8	0
O=C(O)c1ccccc1/C=N/n1c(C2CCCCC2)n[nH]c1=S	9	-22	-3	-7	2	/
CCOc1ccccc1NC(=O)/C(C#N)=C/c1c(C)nn(-c2ccccc2)c1Cl	-3	32	-8	5	-2	/
COc1ccc(N2CCN(C(=O)c3cc4c(s3)CCCCC4)CC2)cc1	14	-15	37	22	2	/
O=C(Oc1ccc(C(=S)N2CCOCC2)cc1)c1ccccc1F	1	-1	19	27	-1	/
Cc1onc(-c2ccccc2)c1NC(=O)N(CCC#N)Cc1ccccc1	2	-20	-5	5	-1	/
CC(=O)Nc1ccc(NC(=O)c2ccc(C)c(S(=O)(=O)Nc3cccc(C)c3)c2)cc1	-3	-4	18	-10	10*	0
CC(C)(C)OC(=O)N1CCC(C(=O)Nc2cccc(C(=O)N3CCCC3)c2)CC1	/	19	/	/	6	/
O=C(NCC(c1ccco1)N1CCCC1)c1cc2cc(Cl)ccc2o1 (stereo not given)	-6	10	6	-16	-4	/
CCNC(=O)CSc1nc(-c2ccc(F)cc2)cs1	12	-23	-3	10	8.1*	1
Cc1cc(N=Nc2ccc(Cl)cc2)cc(CN2CCOCC2)c1O	30	-14	28	29	-5	/
CC(=O)NCCNS(=O)(=O)c1ccc(C)c([N+](=O)[O-])c1	-4	-17	21	0	10*	1
SMILES	TIM10 inh	PfHsp90 set2	tim23-1 inh	tim10-1 inh	V-ATPase pHluor	VATPase regulator
O=C(CCCC(=O)N(c1ccc(F)cc1)C(C(=O)NC1CCCC1)c1ccc(O)cc1)Nc1ccccn1 (stereo not given)	1	-19	11	22	11*	1
O=[N+]([O-])c1c(NCc2ccccc2)cc(N2CCc3ccccc3C2)c2nonc12	28	4	23	12	5.8*	2
c1ccc(CSc2nnc(SCc3ccccn3)s2)nc1	6	8	5	5	11*	-1
COc1ccc([C@H]2C[C@H](n3cc(COC(=O)c4ccccc4)nn3)[C@@H](O)CN2Cc2cccs2)cc1	/	/	/	/	1	/
CCOc1ccc(NC(=O)c2ccccc2O)cc1	-29	31	38	-5	-1	/
COc1ccc2c(c1)C(c1ccc(C)o1)=NNC(c1cccnc1)=N2	11	-13	-1	8	8.6*	6
CC1c2ccccc2-c2ccccc2N1C (stereo not given)	/	-16	/	/	2	/
O=C1C=C(NCc2ccc(Cl)cc2Cl)C2(CCCCC2)O1	15	-40	19	20	10*	4

Source: PubChem (several laboratories)
